Test results from the OligoGym collection.

target: NOL7; assay: pooled miR-30 sensor sort-seq; sequence = guide strand; conditions: shRNA
Note: reference of the scale not given here.

Sequence | sensor-assay potency score (higher = more potent)
TTTTGTACTTTAACTTTCTTGG | -0.17
TTAACTTCTTTCACCTTTCCTG | -0.368
TCGATGAACAGCTCCTCGCGTC | -0.7
TAACTTCTTTCACCTTTCCTGG | -0.398
TTCGATGAACAGCTCCTCGCGT | -0.6
TTTTTGTACTTTAACTTTCTTG | -0.529

target: NOLC1; assay: as above; conditions: shRNA

Sequence | sensor-assay potency score (higher = more potent)
TTTGGTGAACTTCAAAACCTGA | -0.529
TTTAGTCTGAGCTTTAACTGTC | 0.463
TTGCTTTAGAGACTACTGCCTT | -0.589
TTGCTTTTTAGGTACAGTCTTC | -0.681
TAACTTTCGCTCTGGGACCTTG | -0.857
TTGCCTGTAACTTTCGCTCTGG | 0.151
TTAGCTTTCTTAGCCACTGGTC | -0.169
TTGACCTGGACAGAGATTGAGC | -0.52
TTAGGTACAGTCTTCTTGGGGG | 0.125
TTTAGGTACAGTCTTCTTGGGG | -0.268

target: NOMO3; assay: as above; conditions: shRNA

Sequence | sensor-assay potency score (higher = more potent)
TGGAACACCATCTCCTTCGGGT | -0.53
TAACAGTGATTTTCTCTCCAGA | -0.602
TTTGGTGCAATTTTGATGGTGA | 0.652
TATGATGTTTACATCATCGATG | -0.855
TTGATCTCCACGTCCGACTTGA | 0.49
TTCACCTTCCTCATTGCCGTTT | -0.31
TTATTTTGTATTTTCCAGGGAG | 0.546
TTATTCATCTGCTTGACGGTGT | 0.998
TATCTGACCACAGACACTGAAC | -1.06
TTGGTGTACAGCTTTATCTCGA | 0.0866
TTGTCTTCTGTTTCTTGGCTTG | -0.491
TAGAACGCTTGCTCAAACCGGT | 0.161
TGTTGCAACAATGTCAGCCAGC | -0.925
TAAAGCTTGACCCATAACGTAG | -0.74
TAACTCATCTACCATCTCCTGC | -0.337
TTGTCTCTTTGCATCTTCTGGG | -0.0196

target: NOTCH4; assay: as above; conditions: shRNA

Sequence | sensor-assay potency score (higher = more potent)
TAGGGGTACACCATGTCCCTGC | 0.0292
TTAGGGTTCTTAAATAGCGATA | -1.36
TATATAGGAAAGAACATCTTAC | 0.0056
TTCTTGGTTCCAACTTAGGGGT | -0.898
TTGAGCAGTTCTGTCCATCGTA | 0.59
TTGGGACTGACAAGCATCGAGT | -0.743
TTGGCTGAACAGAAGTCCCGAA | -0.0674
TATCTTCCTCGCATTATCGCAG | -0.574
